# Measurements published in PubChem BioAssay (NCATS).
# Records with an inconclusive call do not appear. Where a call stands in place of a potency, no number is given. Activity calls are given as the source filed them. Calls follow the shape of the dose curve; as a rule, active = well fitted inhibition curve with a large enough effect; inconclusive = small, poorly fitted or top-dose-only effect; inactive = flat fitted curve, though single readings scatter.
# Test system: Zika virus NS2B-NS3 protease
# Experiment: Primary screen GU AMC qHTS for Zika virus inhibitors (AID 1347154); also: nearly all actives have a fitted effect of over 70% in size
# Settings: Zika NS2B-NS3 unlinked protease, AMC fluorogenic substrate; series mostly up to 54.1 µM
# Text: Avindra Nath, Ph.D., National Institute of Neurological Disorders and Stroke (NINDS), Bethesda, MD
# Radhakrishnan Padmanabhan, Ph.D., Georgetown University (GU), Washington D.C.
# Zika Virus causes congenital defects, including microcephaly and is associated with Guillain-Barre syndrome, eningoencephalitis and myelitis in infected adult. […] Using a target-based approach, we hope to establish a screening paradigm to uncover novel, cell-active NS2B-NS3 protease (Zika Virus) specific inhibitors from NCATS' collection of small molecules using qHTS.
# Early Translation Branch (ETB)
# National Center for Advancing Translational Sciences (NCATS), Rockville, MD
# National Institute of Health (NIH), Bethesda, Maryland
# Padmanabhan lab provided the NS2B hydrophilic domain and NS3 protease domain in a noncovalent complex used for the unlinked assay. Control compound aprotinin is obtained from Thermo Scientific (#78432; Waltham, Massachusetts). NS2B-NS3 AMC substrate (Bz-Nle-Lys-Arg-Arg-AMC; Nle-KRR-AMC) purchased from Bachem (#I-1995; Torrance, CA). Ac-VKTGKR-AMC purchased from Genscript or Bachem, Ac-FAAGKR-AMC purchased from Genscript, Ac-GLVKRR-AMC purchased from Genscript, Ac-LKKR-AMC purchased from Genscript.
# GU AMC unlinked NS2B-NS3 protease qHTS protocol
# Briefly, 3 microL of Zika virus unlinked NS2B-NS3 protease (25 nM for linked final concentration), in assay buffer (10 mM Tris-HCl pH 8.0 with 0.01% Tween 20) was dispensed into a 1,536-well solid-bottom black plate (Greiner Bio One, Monroe, NC). […] Plates were then read immediately on a ViewLux High-throughput CCD imager (PerkinElmer, Waltham, MA) equipped with standard UV fluorescence optics (340(30) nm excitation, 450(20) nm emission) then incubated (room temperature, protected from light) for 15 minutes (~20% conversion). The change in fluorescence intensity over the 15-minute reaction period was normalized against no-inhibitor and no-enzyme controls and the resulting percent inhibition data were fitted to a 4-parameter Hill equation. Aprotinin was used as the intraplate control.
Compound,Potency,"activity change, negative = inhibition"
O=C1/C(=C\c2ccccc2)C[C@@]2(O)[C@H]3Cc4ccc(O)c5c4[C@@]2(CCN3CC2CC2)[C@@H]1O5,inactive,
N[C@@H](CCP(=O)(O)O)C(=O)O,inactive,
CCCCC/C=C\C/C=C\C/C=C\C=C\[C@H](CCCC(=O)O)OO,,7.53% [at 0.59 µM] (inactive)
CNCC/C=C\c1cccnc1,inactive,
NCCc1ccccc1,inactive,
O=C1C2CCN(CC2)C1(CO)CO,inactive,
N[C@@]1(C(=O)O)CC[C@H](C(=O)O)C1,inactive,
CN1CCN(C(=O)O[C@@H]2c3nccnc3C(=O)N2c2ccc(Cl)cn2)CC1,inactive,
CC(C)C[C@H](NC(=O)[C@H](Cc1ccccc1)NC(=O)CNC(=O)[C@@H](NC(=O)[C@@H](N)Cc1ccc(O)cc1)[C@H](C)O)C(=O)N[C@H](C(=O)O)[C@H](C)O,,4.9% [at 6.83 µM] (inactive)
c1ccc(CCCCN2CCC(c3ccccc3)CC2)cc1,inactive,
CC(=O)C1=C(O)[C@@H]2[C@@H]3c4c[nH]c5cccc(c45)C[C@@H]3C(C)(C)N2C1=O,inactive,
CCCCC/C=C\C=C\[C@H](CCCCCCCC(=O)O)OO,,-1.43% [at 0.59 µM] (inactive)
O=C1CC[C@@]2(O)[C@H]3Cc4ccc(O)c5c4C2(CCN3CC2CC2)[C@H]1O5,inactive,
CCCn1c(C)c(C(=O)c2cccc3ccccc23)c2ccccc21,inactive,
CC(C)[C@@]1(NC(=O)[C@@H]2C[C@H]3c4cccc5[nH]cc(c45)C[C@@H]3N(C)C2)O[C@@]2(O)[C@H]3CCCN3C(=O)[C@H](Cc3ccccc3)N2C1=O,inactive,
CN(C(=O)Cc1ccc(Cl)c(Cl)c1)C(CN1CCCC1)c1cccc(N=C=S)c1 (stereo not given),inactive,
Fc1ccc(C(OCCN2CCN(C/C=C\c3ccccc3)CC2)c2ccc(F)cc2)cc1,inactive,
CCN(CC)CCO[C@H]1CC[C@@]2(C)C(=CC[C@@H]3[C@H]2CC[C@]2(C)C(=O)CC[C@H]32)C1,inactive,
CCCCC[C@@H](/C=C/C=C\C/C=C\C/C=C\CCCC(=O)O)OO,,15.4% [at 0.59 µM] (inactive)
CN1C2CCC1CC(OC(c1ccc(F)cc1)c1ccc(F)cc1)C2 (stereo not given),inactive,

Compound,Potency,"activity change, negative = inhibition"
CN1C[C@H](CNC(=O)OCc2ccccc2)C[C@H]2c3cccc4c3c(cn4C)C[C@@H]21,inactive,
CC1OC(=O)[C@@H](C(C)C)NC(=O)C(C(C)C)OC(=O)[C@H](C(C)C)NC(=O)C(C)OC(=O)[C@@H](C(C)C)NC(=O)C(C(C)C)OC(=O)[C@H](C(C)C)NC(=O)C(C)OC(=O)[C@@H](C(C)C)NC(=O)C(C(C)C)OC(=O)[C@H](C(C)C)NC1=O (stereo not given in full),inactive,
H-YGGFLRKYPK-OH,,17.1% [at 6.83 µM] (inactive)
NCC(CS(=O)(=O)O)c1ccc(Cl)cc1 (stereo not given),inactive,
Cc1ccc2c(c1)Cc1c(C(=O)NN3CCCCC3)nn(-c3ccc(Cl)cc3Cl)c1-2,inactive,
CC(Cc1cccc(C(F)(F)F)c1)NCCCc1ccccc1 (stereo not given),inactive,
CC(C)C[C@H]1C(=O)N2CCCC2[C@]2(O)O[C@](NC(=O)[C@@H]3C=C4c5cccc6[nH]cc(c56)CC4N(C)C3)(C(C)C)C(=O)N12 (stereo not given in full),inactive,
CCN1C[C@]2(COC)CC[C@H](OC)[C@@]34C5C[C@@H]6[C@@H](OC)C[C@@]7(OCO[C@@]7([C@@H](O)C23)[C@@H]14)C5[C@H]6OC (stereo not given in full),inactive,
COC(=O)N1CCN(C(=O)Cc2ccc(Cl)c(Cl)c2)[C@H](CN2CCCC2)C1,inactive,
CC(C)(C)NC[C@@H](O)COc1cccc2[nH]c(C#N)cc12,inactive,
c1cncc(C2CCCCN2)c1 (stereo not given),inactive,
N[C@H](CCP(=O)(O)O)C(=O)O,inactive,
O=C1Nc2ccccc2C2(CCN(CCc3ccc(C(F)(F)F)cc3)CC2)O1,inactive,
S=C=Nc1cccc(C2(N3CCCCC3)CCCCC2)c1,inactive,
COc1cccc2c1cc([N+](=O)[O-])c1c(C(=O)O)cc3c(c12)OCO3,inactive,
CCCCCOc1c(OC)ccc2cc(C(=O)NCc3ccc4c(c3)OCO4)c(=O)[nH]c12,inactive,
O[C@H]1[C@H](O)[C@@H](O)CN2CC[C@H](O)[C@H]12,inactive,
COc1cc(OC2CCN(C(C)=O)CC2)ccc1C(=O)N1CCC(N2C(=O)OCc3ccccc32)CC1,inactive,
O=NN1CCCC1c1cccnc1 (stereo not given),inactive,
c1ccc2c(c1)OC[C@@H](C1=NCCN1)O2,inactive,
